The results in this text go back to publication PMC5540273 (PLoS ONE, 2017).

Where only a bound is given, the exact number is not on record here.
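Also: kd values determined as follow-up on hits from a single-replicate KINOMEscan panel screen.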

For one assay, the system named is CDKL1.
In general, Kd refers to the equilibrium constant for the complex coming apart. Higher therefore signals lower affinity. For the compound `Cc1c(Cn2c(C)c(C)n3c(=O)cc(N4CCOCC4)nc23)cccc1C(F)(F)F` [GSK2328680], the Kd is > 10 µM. Consider `Cc1ccc(NC(=O)Nc2ccc(Cl)c(C(F)(F)F)c2)cc1-c1ccc(C(=O)Nc2ccncc2)cc1` [GSK1398470], for which the Kd is > 10 µM. Still for that read-out and setting: then `Cn1cnc2c(N)ncnc21` [SKF-97623], with > 10 µM; and `Cn1cncc1-c1cc2c(Nc3ccc(OCc4ccccc4)cc3)ncnc2cn1` [GW281179], with > 10 µM; and `CNC(=O)c1ccc(C)c(-n2c(C)cc(OCc3ccc(F)cc3F)c(Br)c2=O)c1`, with > 10 µM.

`NS(=O)(=O)c1cccc(N/C=C2\C(=O)Nc3ccc(S(=O)(=O)Cc4c(Cl)cccc4Cl)cc32)c1` [GSK398099]: the Kd is > 10 µM. Still for that read-out and setting: then `Cn1cncc1C(=O)NC1CCN(c2ccnc(Nc3ccc(F)cc3)n2)C1` (stereo not shown) [GSK1379717], with > 10 µM. As to `COc1ccc(Nc2nccc(N3CCC(NC(=O)C(C)c4ccc(Cl)cc4)C3)n2)cc1` (stereo not shown) [GSK1379735], the Kd was > 10 µM.

Another assay concerns CDKL2.
`COC(=O)c1cccc(NC(=O)NC2CCN(c3ccnc(Nc4ccc(F)cc4)n3)C2)c1` (stereo not shown) [GSK1379725] displayed an equilibrium dissociation constant (Kd) of 0.68 µM. `O=C(Nc1n[nH]c2nc(-c3cccs3)c(Br)cc12)C1CC1` [SB-735297] gave an equilibrium dissociation constant (Kd) of 0.14 µM. This Kd lies about 4.9-fold lower than the previous one.

`O=C(Nc1n[nH]c2cc(-c3ccsc3)ccc12)C1CC1` [SB-732932] showed a Kd of 0.1 µM.

`O=C(Nc1n[nH]c2nc(-c3cccs3)c(Br)cc12)C1CCCC1` [SB-743341] yielded a dissociation constant Kd of 0.33 µM.

The next assay relates to CHEK1.
Consider `COc1ccc(Nc2nccc(-c3ccc(NC(=O)c4cc5cc(F)ccc5[nH]4)cc3)n2)cc1` [GSK1229496], for which the Kd is > 10 µM. `Cc1ccccc1-c1cc(-c2c[nH]nc2-c2ccccn2)ccn1` [GW680061]: the Kd is > 10 µM. `COc1cccc(C2=C(Nc3cc(Cl)c(O)c(Cl)c3)C(=O)NC2=O)c1` [SB-390767]: the Kd is > 10 µM. `COC(=O)C(Cc1ccccc1)NC(=O)NC1CCN(c2ccnc(Nc3ccc(F)cc3)n2)C1` (stereo not shown) [GSK1379714]: the dissociation constant Kd was > 10 µM. On the same count and under the same terms, then `FC(F)(F)c1ccccc1-c1cc(-c2c[nH]nc2-c2ccccn2)ccn1` [GW679396], with > 10 µM; and `CS(=O)(=O)CCNCc1nc(-c2ccc3ncnc(Nc4ccc(OCc5ccccc5)c(Cl)c4)c3c2)cs1.Cl` [GW582764], with > 10 µM; and `COc1ccc(Nc2nccc(N3CCC(NC(=O)c4cc5ccccc5s4)C3)n2)cc1` (stereo not shown) [GSK1379738], with > 10 µM.
